Test results: PubChem BioAssay (NCATS)
Inconclusive results are not listed. Entries that show only a call come without a potency. Active and inactive are the calls of the source. Calls come from the whole dose curve; as a rule, active = well fitted inhibition curve with a large enough effect; inconclusive = small, poorly fitted or top-dose-only effect; inactive = flat fitted curve, though single readings scatter.

Biological target: Calcium and integrin-binding protein 1 (Homo sapiens) (UniProt Q99828)
Assay: Primary qHTS for Identification of Calcium Integrin Binding Protein 1 (CIB1) Competitor (AID 1508620);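 note: GST tagged CIB1 binding a fluorescein labelled alphaIIb integrin peptide tracer; top concentration of the series differs between compounds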
Details: CIB1-GST / FITC-alphaIIb peptide fluorescence polarization; series mostly up to 114 µM
How it was run: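 CIB1-GST (1 uM final) and compound incubated 15 min at room temperature before adding FITC-alphaIIb peptide tracer (100 nM final). Competition for binding read by fluorescence polarization (ex 480, em 540) after another 15 min at room temperature.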

Calcium and integrin-binding protein 1 (Homo sapiens), sequence (Q99828 whole entry, looked up): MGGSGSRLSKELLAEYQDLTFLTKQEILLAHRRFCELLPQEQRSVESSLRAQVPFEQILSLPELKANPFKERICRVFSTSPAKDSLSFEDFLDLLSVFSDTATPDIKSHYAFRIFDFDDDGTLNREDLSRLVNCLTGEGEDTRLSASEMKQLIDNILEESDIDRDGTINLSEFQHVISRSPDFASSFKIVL

Row | Compound | Potency
1 | CCOC(=O)c1cccc(-n2cnc(/C=C3\NC(=O)N(CC(=O)O)C3=O)c2)c1 | inactive
2 | Nc1ccccc1OC1=NS(=O)(=O)c2ccccc21 | inactive
3 | O=C(NCCc1nc2ccccc2n1CCOc1ccc(F)cc1)C1CCCCC1 | inactive
4 | Oc1cc(Nc2ccccc2)cc2cccnc12 | inactive
5 | O=S1(=O)N=C(N2CCOCC2)c2ccccc21 | inactive
6 | O=C1C2=C(CN1c1ccccc1)NC(Nc1nc3ccccc3o1)=NC2c1ccccc1Cl (stereo not drawn) | inactive
7 | O=C(CNC(=O)c1ccccc1)OC(Cc1ccccc1)C(=O)Nc1cc(C(F)(F)F)ccc1Cl (stereo not drawn) | inactive
8 | Cc1cc2c(s1)c1cnn(Cc3cc(F)c(F)c(F)c3)c(=O)c1n2C | inactive
9 | O=c1c2ccccc2nc2sc(Nc3cccc(Br)c3)nn12 | inactive
10 | O=S(=O)(c1ccc(O)c2ncccc12)N1CCCCC1 | inactive
11 | O=C(O)c1cccc(-c2noc(-c3cccc(Cl)c3)n2)c1 | inactive
12 | COc1cccc(C2c3c(ncn(-c4ccccc4-c4ccccc4)c3=N)Oc3ccc4ccccc4c32)c1 (stereo not drawn) | inactive
13 | CN(C)c1ccc(C(=O)OCC#CCSc2nnc(-c3cccc4ccccc34)o2)cc1 | inactive
14 | COc1cc(-c2ccc3ncnc(NCc4cccs4)c3c2)cc(OC)c1OC | inactive
15 | COc1cccc(Nc2nn3c(=O)c4ccccc4nc3s2)c1 | inactive
16 | CC(=O)Nc1ccc(OC2=NS(=O)(=O)c3ccccc32)cc1 | inactive
17 | O=C(O)CCc1cc(F)c(S(=O)(=O)N2CCN(S(=O)(=O)c3ccc4c(c3)OCCO4)CC2)cc1F | inactive
18 | O=C(O)c1ccc(O)c2ncc(NCC3CCCN(CCc4ccccc4)C3)cc12 (stereo not drawn) | inactive
